# This is a sample that favours compounds with a hit; in the whole collection about 12% have one here.
# PLK1 PBD block: qHTS for Inhibitors of PLK1-PDB (polo-like kinase 1 - polo-box domain): Primary Screen; Serine/threonine-protein kinase PLK1 (Homo sapiens), P53350; Plk1 PBD binding of FITC phosphopeptide, fluorescence polarization; Potency, µM, inactives show max response, negative = inhibition, usual class: inhibitors; 360,000 tested, 2.8% active; AID 720504, 2013; further: series mostly up to about 57 µM; on the % scale 0 is the no-effect control and ±100 the full control effect; nearly all actives have a fitted effect of over 65% in size
# JMJD2A Tudor inh: qHTS Assay for Inhibitors of JMJD2A-Tudor Domain | Lysine-specific demethylase 4A (Homo sapiens), O75164 | AlphaScreen JMJD2A-Tudor / H3K4me3 peptide binding | Potency, µM (highest dose often 114 µM), without a hit: at the top dose activity change, negative = inhibition, usual class: inhibitors | 390,000 tested, 4.4% active | AID 504339, 2011; further: on the % scale 0 is the no-effect control and ±100 the full control effect; nearly all actives have a fitted effect of over 50% in size
# Sfp PPTase inh: qHTS Assay for Inhibitors of Bacillus subtilis Sfp phosphopantetheinyl transferase (PPTase); 310,000 tested, 3.5% active; AID 1490, 2009; Potency, µM, inactives show largest response in the series, negative = inhibition, usual class: inhibitors; Biochemical Sfp PPTase activity, qHTS;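 further: the enzyme is Sfp with the accession as filed and its product quenches rhodamine fluorescence; 0% = enzyme reaction without inhibitor and -100% = no enzyme wells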
#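 With Hepes-Na pH 7.6 buffer containing 10 mM MgCl2, Sfp (15 nM) modified BHQ-2-YbbR (12.5 uM) using rhodamine-CoA (5 uM). Two reads 30 minutes apart at 525/598 nm yielded each well's rate.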
# HP1b chromo inh: HTS for Inhibitors of HP1-beta Chromodomain Interactions with Methylated Histone Tails. AID 540317, 2011. AlphaScreen HP1-beta / biotin-H3K9me3 peptide binding. Potency, µM (top dose mostly 114 µM), for inactives: top-dose activity change, negative = inhibition, usual class: inhibitors. 390,000 tested, 0.56% active; further: nearly all actives have a fitted effect of over 70% in size
#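 HP1-beta protein (50 nM final) preincubated 30 min at room temperature with biotinylated H3(1-18)K9me3 peptide (50 nM) in PBS pH 7.4, 0.01% Tween-20, then compound added for 30 min. AlphaScreen streptavidin donor/nickel chelate acceptor beads (10 ug/mL final), 30 min dark, luminescence read.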
# BAZ2B block: qHTS Assay for Inhibitors of BAZ2B; Potency, µM (series often up to 114 µM), inactives show top-dose activity change, negative = inhibition, actives largely listed as inhibitors; AlphaScreen BAZ2B-H3K14Ac peptide displacement; 360,000 tested, 4.4% active; further: on the % scale 0 is the no-effect control and ±100 the full control effect; nearly all actives have a fitted effect of over 60% in size
# Target sequence (Q9UIF8 whole entry, looked up): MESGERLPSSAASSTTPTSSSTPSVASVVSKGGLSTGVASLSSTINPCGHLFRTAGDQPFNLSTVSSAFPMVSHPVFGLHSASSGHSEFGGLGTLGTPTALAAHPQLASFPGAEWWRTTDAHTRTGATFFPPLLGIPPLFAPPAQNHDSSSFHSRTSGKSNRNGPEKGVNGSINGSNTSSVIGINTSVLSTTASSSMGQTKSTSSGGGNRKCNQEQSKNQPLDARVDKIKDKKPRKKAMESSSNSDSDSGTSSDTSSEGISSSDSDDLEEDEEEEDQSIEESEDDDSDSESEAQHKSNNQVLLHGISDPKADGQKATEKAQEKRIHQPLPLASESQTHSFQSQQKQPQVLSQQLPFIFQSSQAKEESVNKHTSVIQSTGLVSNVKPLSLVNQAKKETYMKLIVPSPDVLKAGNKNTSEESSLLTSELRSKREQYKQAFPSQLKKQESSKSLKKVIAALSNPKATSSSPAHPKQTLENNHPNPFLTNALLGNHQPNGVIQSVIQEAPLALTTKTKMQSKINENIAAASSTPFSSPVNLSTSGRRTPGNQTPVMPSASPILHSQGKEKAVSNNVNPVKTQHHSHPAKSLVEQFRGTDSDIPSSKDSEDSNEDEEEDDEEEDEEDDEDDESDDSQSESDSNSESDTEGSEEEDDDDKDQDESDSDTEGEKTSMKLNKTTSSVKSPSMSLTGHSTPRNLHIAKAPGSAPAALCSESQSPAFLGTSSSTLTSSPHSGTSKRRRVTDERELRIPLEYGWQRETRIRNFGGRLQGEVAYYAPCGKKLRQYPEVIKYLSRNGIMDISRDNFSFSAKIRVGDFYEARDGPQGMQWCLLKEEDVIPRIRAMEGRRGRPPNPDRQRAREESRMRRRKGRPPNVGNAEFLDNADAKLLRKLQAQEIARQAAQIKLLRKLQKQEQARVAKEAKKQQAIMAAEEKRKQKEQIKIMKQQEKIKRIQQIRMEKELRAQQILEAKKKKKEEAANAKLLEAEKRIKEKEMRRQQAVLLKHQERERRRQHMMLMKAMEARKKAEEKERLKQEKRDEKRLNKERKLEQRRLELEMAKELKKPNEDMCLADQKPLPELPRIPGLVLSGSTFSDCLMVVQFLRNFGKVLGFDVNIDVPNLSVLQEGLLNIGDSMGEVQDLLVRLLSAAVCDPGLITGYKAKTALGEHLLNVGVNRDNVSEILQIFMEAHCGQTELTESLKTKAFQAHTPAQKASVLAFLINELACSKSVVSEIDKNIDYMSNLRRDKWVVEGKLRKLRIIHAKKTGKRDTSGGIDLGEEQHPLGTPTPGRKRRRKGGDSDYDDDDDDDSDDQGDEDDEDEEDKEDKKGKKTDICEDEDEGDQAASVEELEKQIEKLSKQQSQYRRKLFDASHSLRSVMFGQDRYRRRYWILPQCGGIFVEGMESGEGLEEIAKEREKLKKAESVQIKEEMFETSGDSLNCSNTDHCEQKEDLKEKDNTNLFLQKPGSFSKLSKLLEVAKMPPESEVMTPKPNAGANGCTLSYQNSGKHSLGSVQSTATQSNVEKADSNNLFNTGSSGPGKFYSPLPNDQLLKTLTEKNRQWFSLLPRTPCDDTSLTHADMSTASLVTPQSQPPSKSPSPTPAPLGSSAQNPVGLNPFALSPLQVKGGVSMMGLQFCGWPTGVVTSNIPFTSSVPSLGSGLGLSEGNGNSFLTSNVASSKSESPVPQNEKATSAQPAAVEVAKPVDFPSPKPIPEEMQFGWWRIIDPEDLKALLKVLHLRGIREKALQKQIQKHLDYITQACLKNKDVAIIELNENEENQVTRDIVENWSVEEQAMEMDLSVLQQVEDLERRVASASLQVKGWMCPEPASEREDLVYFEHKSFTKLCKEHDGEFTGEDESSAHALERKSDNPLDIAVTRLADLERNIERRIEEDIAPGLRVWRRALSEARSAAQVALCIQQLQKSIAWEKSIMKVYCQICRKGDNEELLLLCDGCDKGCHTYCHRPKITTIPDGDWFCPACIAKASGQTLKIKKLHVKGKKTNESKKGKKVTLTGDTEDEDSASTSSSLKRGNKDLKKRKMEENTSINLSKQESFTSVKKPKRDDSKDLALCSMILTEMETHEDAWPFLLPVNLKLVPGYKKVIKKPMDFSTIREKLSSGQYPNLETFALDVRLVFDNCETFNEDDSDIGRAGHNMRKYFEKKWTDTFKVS
#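 AlphaScreen displacement of biotin-H3(5-23)K14Ac peptide (50 nM final) from BAZ2B (50 nM final) in PBS pH 7.4, 0.01% Tween-20; complex preformed 30 min RT, then compounds (top 110 uM) 30 min RT, beads 20 min dark.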
# G9a block: qHTS Assay for Inhibitors of Histone Lysine Methyltransferase G9a | Potency, µM (top dose mostly 102 µM), inactives show at the top dose activity, negative = inhibition, actives largely listed as inhibitors | 350,000 tested, 8.8% active | Histone-lysine N-methyltransferase EHMT2 (Homo sapiens), Q96KQ7 | AID 504332, 2011 | G9a H3K9 monomethylation, AlphaScreen, 2 h; further: on the % scale 0 is the no-effect control and ±100 the full control effect; nearly all actives have a fitted effect of over 75% in size
#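 G9a (20 nM) preincubated 15 min RT with compounds, then 500 nM biotinylated H3K9 peptide and 20 uM SAM added; 2 h RT reaction. Monomethyl-H3K9 product detected by AlphaScreen with anti-H3K9me1 antibody, streptavidin donor and anti-rabbit IgG acceptor beads.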
# The depositor's hits bear a star; ? = inconclusive; . = not tested or not shown; [ ] = remark or other dose. The call rests on the fitted dose curve; in most records, active means well fitted curve in the direction sought with a large enough effect; inconclusive means small, poorly fitted or top-dose-only effect, or another doubt; inactive means no such curve, though single readings can be large; an effect the other way counts as inactive or inconclusive. Potency means the concentration at half of the fitted maximal effect.
SMILES,PLK1 PBD block,JMJD2A Tudor inh,Sfp PPTase inh,HP1b chromo inh,BAZ2B block,G9a block
COC(=O)c1ccc(NS(=O)(=O)c2cccc3cccnc23)cc1,-8%,17%,17%,16%,8%,12%
Cc1ccc(S(=O)(=O)N2c3ccccc3NC(=O)CC2C)cc1 (stereo unspecified),1%,-10%,7%,20%,8%,20%[59 µM]
Cc1ccccc1OCC(=O)Nc1ccc2nc(SCC(=O)N3CCCC3)sc2c1,.,-8%,.,51%,-11%,-33%[59 µM]
COc1ccc(C(O)P(=O)(OC(C)C)c2ccc(N(C)C)cc2)c(OC)c1 (stereo unspecified),-11%,22µM*,12%,18%,-8%,15%[0.501 µM]
O=C(CC(C(=O)O)c1ccc(Cl)cc1)c1ccccc1 (stereo unspecified),-17%,-10%,1%,32%,-3%,-33%
CC(=O)c1ccc(-c2cc(C3C4C=CCC(C)C4C(=O)N3Cc3ccccc3)ccc2F)cc1 (stereo unspecified),.,-23%,-16%,8%,.,.
Cc1sc(-n2cccc2)c(C(=O)O)c1C,-14%,-36%,-6%,28%,50µM*,1%[59 µM]
O=C(COC(=O)c1ccc(Br)o1)NCc1ccccc1Cl,6%,9%,.,32%,.,.
Cc1cccc(N(Cc2cc3ccccc3[nH]c2=O)S(C)(=O)=O)c1,-10%,-20%,56µM*,15%,-4%,-43%
Cc1c(Cc2ccccc2)sc(/N=C/c2ccc3ccccc3c2)c1C(N)=O,?,?,-25%,8%,8%,20µM*
CC(C)(C)c1ccc(CN2N=Nc3ccccc3S2(=O)=O)cc1,13µM*,-12%,2.8µM*,-11%,-11%,-24%[0.0925 µM]
CCOC(=O)C1CCCN(C(=O)c2cc(-c3ccncc3)nc3ccccc23)C1 (stereo unspecified),-2%,-5%,.,35%,8%,-2%
O=C(Nc1ccccc1)c1ccc2snnc2c1,27µM*,?,16%,-17%[57 µM],0%,1%
CCCCCn1c(N)c(-c2nc3ccccc3o2)c2c([N+](=O)[O-])nn(CC)c(=O)c21,-13%,?,10%,?,?,-35%[59 µM]
Cc1cc(C)n2nc(C(=O)NCc3ccccc3)nc2n1,-6%,4%,7%,22%,9%,6%[12.7 µM]
COc1ccc(C)cc1-n1[nH]nnc1=S,-18%,25µM*,-82%,-17%,-23%,6.3µM*
Cc1ccc(-n2ncc(C(=O)N3CCN(c4cccc(C)c4C)CC3)c2C2CCNCC2)c(C)c1,.,?,.,-12%,1%[57.1 µM],?
O=C(Nc1nc2ccc(F)cc2s1)C1=COCCO1,-14%,-7%,.,26%,1%,50µM*
CCOC(=O)N(CC)OC(=O)Nc1ccc(Cl)cc1,8.4µM*,-19%,16%,-9%,-6%,24%[12.7 µM]
O=c1[nH]c2ccc(S(=O)(=O)N3CCN(S(=O)(=O)c4ccc5c(c4)OCCO5)CC3)cc2[nH]c1=O,.,-20%,.,.,.,.
O=C(Nc1ccc(S(=O)(=O)N2CCCC2)cc1)c1cccc(OC(F)F)c1,-3%,-18%,.,19%,7%,35µM*
C/C(=N\NC(=O)c1csc(C)c1C)c1ccc(Cl)s1,24µM*,-6%[11.4 µM],-3%,-17%,11%,?
COC(=O)c1ccc(CSc2nnc(NCc3ccccc3)s2)o1,-11%,0%,4%,45%,2%,50µM*
CCOC(=O)C1CCN(S(=O)(=O)c2cc(C(=O)OC)n(C)c2)CC1,-4%,-11%,8%,59%,7%,.
COC(=O)[C@@H]1C[C@H]2CC[C@H](O)C[C@H]2N1Cc1c(F)cccc1Cl,.,.,7%,.,.,.
SMILES,PLK1 PBD block,JMJD2A Tudor inh,Sfp PPTase inh,HP1b chromo inh,BAZ2B block,G9a block
O=C(CN1c2ccccc2Sc2ccccc21)NNC(=S)Nc1ccc(Cl)cc1,-13%,?,5%,?,?,28µM*
Cc1ccc(C(=O)N/N=C/c2cccnc2)cc1Cl,-19%,.,.,.,.,.
c1ccc(-n2cccc2CNC2CCCCC2)cc1,-15%,3.5µM*,-14%,?,?,?
Nc1nc(-c2ccc([N+](=O)[O-])cc2)cs1,-11%,-14%,9%,16%,1%,50µM*
CC(=O)c1cccc(NC(=O)C2CCCN2S(=O)(=O)c2cccs2)c1 (stereo unspecified),-9%,.,.,.,.,.
COc1cc(NC(=O)Cn2cnc3sc(C)c(S(=O)(=O)N4CCC(C)CC4)c3c2=O)cc(OC)c1OC,.,-12%,.,12%,0%,4%[59 µM]
O=c1[nH]c(CSc2ncn[nH]2)nc2ccccc12,1%,?,-9%,-3%,-3%,.
Cn1cc(-c2nc3cnc(Oc4cccc(Cl)c4)nc3n(C3CC3)c2=O)c2ccccc21,.,.,-12%,.,.,5%[0.501 µM]
CCOc1cc(/C=N/Nc2ccc(C(=O)O)cc2)ccc1OC(=O)c1ccccc1C,?,?,-13%,7%,?,35µM*
COc1ccc(CNC(=O)CCc2c(C)nc3c4cccnc4nn3c2C)cc1,.,-27%,.,50%,-14%,18%[59 µM]
CC(C)CCN1C(=O)c2ccc(C(=O)OCC(=O)N(CC(C)C)C3CCS(=O)(=O)C3)cc2C1=O (stereo unspecified),-2%,-24%,.,14%,.,.
CCCCN(C)C(=O)Cc1c(OC)ccc2cc(Br)ccc12,24µM*,25µM*,1%,?,-3%,32µM*
CC(=O)c1ccc(NC(=O)CCn2c(=S)oc3ccccc32)cc1,-12%,-11%,15%,39%,10%,6%
O=C(COc1ccccc1)Nc1nnc(-c2ccccc2Cl)o1,-8%,22µM*,.,27%,.,.
CO[C@H]1COC(=O)[C@@H](Cc2ccccc2)NC(=O)[C@@H](C)COC(=O)CCC[C@@H]1C,.,.,9%,.,.,.
CCC(Oc1ccccc1F)C(=O)N1CCC(c2nc3ccccc3s2)CC1 (stereo unspecified),.,-6%,.,103%,12%,28%[59 µM]
CCn1cc(Cl)c(C(=O)Nc2ccc3c(c2)OCCO3)n1,0%,-7%,12%,22%,-3%,5%
COc1ccc(NC(=S)NCCN2CCOCC2)c(OC)c1,-23%,3%,.,18%,.,.

# Screening data deposited in PubChem BioAssay by National Center for Advancing Translational Sciences (NCATS).
